Reference: PubChem BioAssay AID1445 (SRMLSC, 2008)
Values joined by “and” are separate entries in the source; they are usually repeats but may differ in a detail not shown here. Equal entries are not always repeated. About 910 (0.41%) of roughly 220,000 compounds were called active.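 How the source made its calls: active means primary inhibition above the hit cutoff, then over 50% inhibition at one or more dose response concentrations (cut at about 23% in these data, passing the limit was not always enough); inconclusive means conflicting primary data, or primary hits not chosen for dose response; inactive means low primary inhibition, or under 50% at every dose.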 Shown is part of a subset that was picked to be rich in actives. Measured potencies and affinities stand elsewhere. Some compounds were tested as several samples or in several runs, with calls that do not always agree.

Biological target: Aminopeptidase N (Plasmodium falciparum (isolate 3D7)) (UniProt O96935)
Sequence (O96935 whole entry, looked up): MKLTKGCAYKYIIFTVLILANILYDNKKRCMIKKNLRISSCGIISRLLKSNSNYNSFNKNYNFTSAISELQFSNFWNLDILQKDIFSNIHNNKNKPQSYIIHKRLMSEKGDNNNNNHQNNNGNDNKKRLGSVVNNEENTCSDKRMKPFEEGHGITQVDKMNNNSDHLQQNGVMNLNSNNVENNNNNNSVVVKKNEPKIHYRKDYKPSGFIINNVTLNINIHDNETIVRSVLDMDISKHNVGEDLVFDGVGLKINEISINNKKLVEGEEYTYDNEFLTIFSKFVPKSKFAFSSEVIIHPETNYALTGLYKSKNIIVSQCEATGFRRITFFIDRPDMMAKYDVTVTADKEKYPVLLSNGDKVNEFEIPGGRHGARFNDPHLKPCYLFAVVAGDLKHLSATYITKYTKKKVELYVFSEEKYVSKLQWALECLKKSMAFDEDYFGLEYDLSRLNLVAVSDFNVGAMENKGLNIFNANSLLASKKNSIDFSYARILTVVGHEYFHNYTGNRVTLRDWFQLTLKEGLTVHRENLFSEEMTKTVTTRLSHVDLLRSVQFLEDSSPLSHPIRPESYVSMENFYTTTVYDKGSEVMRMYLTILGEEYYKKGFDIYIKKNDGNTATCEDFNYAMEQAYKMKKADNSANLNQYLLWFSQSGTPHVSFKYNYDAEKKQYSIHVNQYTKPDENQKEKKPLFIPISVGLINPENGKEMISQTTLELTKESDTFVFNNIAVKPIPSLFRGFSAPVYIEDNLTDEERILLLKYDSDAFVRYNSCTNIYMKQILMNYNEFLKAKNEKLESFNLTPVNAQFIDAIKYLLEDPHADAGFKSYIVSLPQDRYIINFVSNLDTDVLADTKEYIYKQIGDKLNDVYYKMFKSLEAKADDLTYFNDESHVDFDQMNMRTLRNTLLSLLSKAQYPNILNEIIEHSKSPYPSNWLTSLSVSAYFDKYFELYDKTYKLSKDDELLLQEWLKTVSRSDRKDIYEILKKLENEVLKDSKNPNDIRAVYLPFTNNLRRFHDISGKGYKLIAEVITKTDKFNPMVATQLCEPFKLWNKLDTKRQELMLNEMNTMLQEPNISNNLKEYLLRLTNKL
Experiment: P. falciparum M1AAP inhibitors, biochemical, fluorogenic H-Leu-NHMec substrate, 1536-well (AID 1445);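 further: plate controls were DMSO full reaction for no effect and no enzyme background for full effect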
Settings: recombinant M1AAP, H-Leu-NHMec fluorogenic kinetic assay; at 30 µM, stronger effect = higher value unless noted

**Q.** How did the inhibition turn out when `Cc1ccc(S(=O)(=O)N(C)Cc2ccc(C(=O)N/N=C/c3ccc(OC(F)F)cc3)cc2)cc1` was run?
**A.** Its inhibition is -2.98% (inactive).

**Q.** With `COC(=O)CSc1[nH]c2ccc(F)cc2c1[N+](=O)[O-]` as the molecule, how does the inhibition read?
**A.** The inhibition was 13% (inactive).

**Q.** `CC12CCC(C/C1=N\N=C1\NC(=O)/C(=C\c3cccc(Br)c3)S1)C2(C)C` (stereo unspecified) was tested. Which inhibition did it give?
**A.** Its inhibition is 6.04% (inactive).

**Q.** How did the inhibition turn out when `CSc1nnc2c3cc(C)ccc3n(Cc3ccccc3)c2n1` was run?
**A.** The inhibition was 1.58% (inactive).

**Q.** With `COc1ccc(N2CCN(C(=O)COc3ncnc4ccccc34)CC2)cc1` as the molecule, how does the inhibition read?
**A.** Its inhibition is 0.28% (inactive).

**Q.** How did the inhibition turn out when `O=C(CSc1nnc(-c2cc3ccccc3cc2O)n1Cc1ccco1)N1CCc2ccccc2C1` was run?
**A.** Its inhibition is 10.2% (inactive).

**Q.** With `COc1ccc(C(C(=O)NC2CCCCC2)N(C(=O)c2sc(C)nc2C)c2ccccc2)cc1` (stereo unspecified) as the molecule, how does the inhibition read?
**A.** Its inhibition is -2.38% (inactive).

**Q.** For `CCOc1ccc(C(=O)N/N=C(/C)C2C(=O)c3ccccc3C2=O)cc1`, which inhibition is on record?
**A.** Its inhibition is 4.51% (inactive).

**Q.** `CCC(C)[C@H](NC(=O)Nc1ccc(C(C)=O)cc1)C(=O)OC` (stereo partly specified) was tested. Which inhibition did it give?
**A.** Its inhibition is -5.32% (inactive).

**Q.** Which inhibition does the source give for `CCOC(=O)c1c(C)oc2ccc(OC(=O)N3CCOCC3)cc12` here?
**A.** Its inhibition is 3.42% (inactive).

**Q.** With `CC(=O)Cc1nsc(NC(=O)c2ccc(COc3ccc(C)cc3)o2)n1` as the molecule, how does the inhibition read?
**A.** The inhibition was 8.72% (inactive).

**Q.** With `CC1=CSC2=NC(=O)/C(=C\c3cccn3-c3ccccc3)C(=N)N12` as the molecule, how does the inhibition read?
**A.** The inhibition was 5.41% (inactive).

**Q.** With `Cc1c2cc(O)c(=O)cc-2oc2cc(O)c(O)cc12` as the molecule, how does the inhibition read?
**A.** Its inhibition is 24.7% (active) and 6.57% (inactive).

**Q.** Which inhibition does the source give for `CCOC(=O)C(NC(=O)c1ccccc1Cl)(Nc1ccc(C)c(C)c1)C(F)(F)F` (stereo unspecified) here?
**A.** Its inhibition is 3.71% (inactive).

**Q.** How did the inhibition turn out when `Cc1nc2c(c3c1[nH]c1ccccc13)C(O)CC(C)(C)C2` (stereo unspecified) was run?
**A.** Its inhibition is 22.4% (inactive).

**Q.** For `O=c1c2ccccc2nc(-c2cccc(Cl)c2)n1O`, which inhibition is on record?
**A.** The inhibition was 26.1% (active).

**Q.** `CCCc1cc(=O)oc2c(C)c3occ(C)c3cc12` was tested. Which inhibition did it give?
**A.** The inhibition was -0.02% (inactive).

**Q.** For `CCOc1cc(/C=C2\SC(=S)N(Nc3ccccc3)C2=O)ccc1O`, which inhibition is on record?
**A.** Its inhibition is 14.7% (inactive).

**Q.** With `CC(=O)Cc1nsc(NC(=O)c2ccc(Br)o2)n1` as the molecule, how does the inhibition read?
**A.** Its inhibition is 0.84% (inactive).

**Q.** With `Cc1occc1-c1nnc(SCC(=O)Nc2ccccc2)n1CCc1ccccc1` as the molecule, how does the inhibition read?
**A.** The inhibition was 0.44% (inactive).

**Q.** Which inhibition does the source give for `Cc1ccc(-n2c(-c3ccco3)n[nH]c2=S)cc1` here?
**A.** The inhibition was 0.43% (inactive).

**Q.** Which inhibition does the source give for `O=C(CCc1nc2ccccc2[nH]1)Nc1ccccc1F` here?
**A.** Its inhibition is -0.01% (inactive).

**Q.** For `CC1CCC(NC(=O)C2CCN(S(=O)(=O)c3ccc4nc5c(c(C(=O)O)c4c3)CC(C)CC5)CC2)CC1` (stereo unspecified), which inhibition is on record?
**A.** Its inhibition is 7.59% (inactive).

**Q.** `FC(F)(F)c1cc(-c2cccs2)nc2cc(-c3cccs3)nn12` was tested. Which inhibition did it give?
**A.** Its inhibition is 2.78% (inactive).

**Q.** How did the inhibition turn out when `CCc1ccc(NC(=O)COc2ccc(/C=C(/C#N)c3nc4ccccc4[nH]3)cc2OC)cc1` was run?
**A.** Its inhibition is 11% (inactive).

**Q.** How did the inhibition turn out when `CSC1=N/C(=C\c2ccc(Br)o2)C(=O)S1` was run?
**A.** Its inhibition is 1.89% (inactive).

**Q.** Which inhibition does the source give for `Cc1cccc2cc(C#N)c(SCC#N)nc12` here?
**A.** The inhibition was 4.01% (inactive).

**Q.** `N#CCCN(CCC#N)C(=O)c1ccc(Cl)cc1` was tested. Which inhibition did it give?
**A.** Its inhibition is 0.66% (inactive).

**Q.** `COC(=O)c1cccc(Nc2nc(-c3cccnc3)nc3ccccc23)c1` was tested. Which inhibition did it give?
**A.** The inhibition was 0.67% (inactive).

**Q.** Which inhibition does the source give for `O=[N+]([O-])c1ccc(-c2ccc(/C=N/c3c(-c4ccco4)nc4ccccn34)o2)c(Cl)c1` here?
**A.** The inhibition was 8.98% (inactive).

**Q.** For `O=C(COc1ccc(Cl)cc1)NNC(=O)C(=O)N1CCCCC1`, which inhibition is on record?
**A.** The inhibition was 32.2% (inactive).

**Q.** For `CN(C)C(=O)c1c([N+](=O)[O-])c(C(C)(C)C)nn1C`, which inhibition is on record?
**A.** Its inhibition is 9.14% (inactive).

**Q.** For `COc1ccc(O)c(C(=O)c2cc(C#N)c(=O)n(-c3ccc(Cl)cc3)c2)c1`, which inhibition is on record?
**A.** Its inhibition is 4.39% (inactive).

**Q.** For `O=C(COC(=O)CCSc1ccc(Cl)cc1)NCCc1ccccc1`, which inhibition is on record?
**A.** The inhibition was -5.52% (inactive).

**Q.** `CC(=O)NC(=S)Nc1ccc([N+](=O)[O-])cc1C` was tested. Which inhibition did it give?
**A.** Its inhibition is 3.35% (inactive).

**Q.** With `COC(=O)c1cc(C(=O)NCCN2C(=O)S/C(=C\c3cccs3)C2=O)cc([N+](=O)[O-])c1` as the molecule, how does the inhibition read?
**A.** The inhibition was 9.47% (inactive).

**Q.** `O=C(Cc1cccs1)N/N=C/C=C/c1ccccc1[N+](=O)[O-]` was tested. Which inhibition did it give?
**A.** The inhibition was 2.54% (inactive).

**Q.** `O=C(CNC(=O)c1ccc(F)cc1)Nc1ccccc1C(F)(F)F` was tested. Which inhibition did it give?
**A.** The inhibition was -1.13% (inactive).

**Q.** `O=C(NN1C(=O)c2ccccc2NC1c1ccco1)c1ccc(Br)cc1` (stereo unspecified) was tested. Which inhibition did it give?
**A.** The inhibition was 5.55% (inactive).

**Q.** For `COc1cc2c(cc1OC)CN(C(=O)CSc1nc(C)cc(C)c1C#N)CC2`, which inhibition is on record?
**A.** Its inhibition is 3.39% (inactive).

**Q.** `CCc1c(C)c2cc(Cl)c(O)c(CN(C)C)c2oc1=O` was tested. Which inhibition did it give?
**A.** The inhibition was -5.92% (inactive).

**Q.** `Cc1ccc(-c2csc(NC(=O)CSc3nc4ccccc4[nH]3)n2)cc1` was tested. Which inhibition did it give?
**A.** The inhibition was 7.06% (inactive).

**Q.** With `C=C(C)c1cccc(C(C)(C)NC(=O)Nc2ccc(Cl)cn2)c1` as the molecule, how does the inhibition read?
**A.** The inhibition was 6.48% (inactive).

**Q.** With `Cc1ccc(-n2c(C)nc3c(cnn3-c3ccc(C)c(C)c3)c2=O)cc1C` as the molecule, how does the inhibition read?
**A.** The inhibition was 2.27% (inactive).

**Q.** With `Cc1cc(C)n(CC(=O)N/N=C/c2cc([N+](=O)[O-])ccc2O)n1` as the molecule, how does the inhibition read?
**A.** The inhibition was 31.6% (inactive).

**Q.** With `CCN1C(=O)C2(C(C#N)=C(N)Oc3n[nH]c(-c4ccc(Cl)cc4)c32)c2ccccc21` (stereo unspecified) as the molecule, how does the inhibition read?
**A.** Its inhibition is -0.38% (inactive).

**Q.** Which inhibition does the source give for `Cc1cc2oc(=O)cc(CN3CCOCC3)c2cc1C` here?
**A.** The inhibition was 11.2% (inactive).

**Q.** How did the inhibition turn out when `COc1cc2c(cc1OC)-c1cc(Nc3ccccc3)nc(=O)n1CC2` was run?
**A.** The inhibition was 11.4% (inactive).

**Q.** With `COc1ccc(NC(=S)NCc2ccccn2)cc1OC` as the molecule, how does the inhibition read?
**A.** Its inhibition is 10.7% (inactive).

**Q.** For `CCN(CC)c1cc(C)c2cc(NC(=O)c3ccc(Br)o3)ccc2n1`, which inhibition is on record?
**A.** Its inhibition is 8.17% (inactive).

**Q.** Which inhibition does the source give for `CCc1cc2c3c(c(=O)oc2cc1O)CCCC3` here?
**A.** Its inhibition is 22.5% (inactive).

**Q.** How did the inhibition turn out when `COC(=O)c1cn(NC(=O)Cc2ccccc2OC)c(=O)c2ccccc12` was run?
**A.** The inhibition was 3.77% (inactive).

**Q.** With `O=C(N/N=C/c1cc(Cl)cc(Cl)c1O)c1ccncc1` as the molecule, how does the inhibition read?
**A.** The inhibition was 29.6% (inactive).

**Q.** Which inhibition does the source give for `O=C(NCc1cccs1)C1CCN(S(=O)(=O)N2CCCC2)CC1` here?
**A.** The inhibition was 4.08% (inactive).

**Q.** For `Cc1nn(-c2ccccc2)c(Cl)c1C(=O)N(C)c1nc(-c2ccc(F)cc2)cs1`, which inhibition is on record?
**A.** Its inhibition is -3.58% (inactive).

**Q.** With `N#CC1=C(N)C2=C(N3CCCCC3)CCCC2C1(C#N)C#N` (stereo unspecified) as the molecule, how does the inhibition read?
**A.** The inhibition was 27.6% (active).

**Q.** For `COc1ccc(S(=O)(=O)Nc2ccc(O)c3ccccc23)cc1`, which inhibition is on record?
**A.** The inhibition was 5.24% (inactive).

**Q.** How did the inhibition turn out when `O=CN1CCN(C(=O)COc2ccc(Cl)cc2Br)CC1` was run?
**A.** The inhibition was 1.29% (inactive).

**Q.** Which inhibition does the source give for `COc1ccc(N=Cc2cc(Cc3ccccc3Cl)cc([N+](=O)[O-])c2O)cc1OC` here?
**A.** Its inhibition is 10.4% (inactive).

**Q.** With `CS(=O)(=O)N(CC(=O)Nc1ccccc1Cl)c1ccc(Cl)cc1` as the molecule, how does the inhibition read?
**A.** The inhibition was 4.49% (inactive).

**Q.** For `FC(F)(F)c1cc(-c2cccs2)nc2ncnn12`, which inhibition is on record?
**A.** The inhibition was 14.3% (inactive).
